# Results published in the supplement of paper PMC6522484.
# ± gives the standard deviation of the averaged measurements.
# Legend:
# [1] = test system: DLD1; test: cell viability (CellTiter-Glo) relative to plate median (fraction of plate median); higher = more viable cells; details: 5 µM; treatment time 24 h; reporter: 7TFP
# Summary of the method: (§1)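 Colorectal cancer cell lines stably transduced with lentiviral TCF/Wnt firefly luciferase reporters (7TFP or TCF4/Wnt) were seeded in 384-well plates. 24 h later they received library compounds at a final 5 µM for 24 h. Parallel plates were read for firefly luciferase or CellTiterGlo luminescence on a Tecan F500 reader. Each well's signal was normalised to the plate median (webcellHTS2, additive, no log transformation), and the mean of two independent replicates is reported.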
# [2] = test system: HCT116; test: as above; details: 5 µM; treatment time 24 h; reporter: TCF4/Wnt
# Summary of the method: as §1
# [3] = test system: SW480; test: as above; details: 5 µM; treatment time 24 h; reporter: 7TFP
# Summary of the method: as §1
# [4] = test system: DLD1; test: TCF/Wnt firefly luciferase reporter signal relative to plate median (fraction of plate median); higher = higher Wnt reporter signal; details: 5 µM; treatment time 24 h; reporter: 7TFP
# Summary of the method: as §1
# [5] = test system: SW480; test: as above; details: 5 µM; treatment time 24 h; reporter: 7TFP
# Summary of the method: as §1
Structure (SMILES),cell viability [1],cell viability [2],cell viability [3],TCF/Wnt firefly luciferase reporter signal [4],TCF/Wnt firefly luciferase reporter signal [5]
OCCN1CCN(CCCN2c3ccccc3Sc3ccc(C(F)(F)F)cc32)CC1,0.902 ± 0.082,0.973 ± 0.019,1.05 ± 0.09,0.927 ± 0.12,1.04 ± 0.1
CC(=O)NCCc1ccc(O)cc1 [N-Acetyl-tyramine],0.951 ± 0.017,0.985 ± 0.092,0.991 ± 0.0071,1.13 ± 0.042,1.05 ± 0.035
N=C(N)NCCN1CCCCCCC1,1.03 ± 0.035,1.04 ± 0.11,1.04 ± 0.05,0.983 ± 0.081,1.115 ± 0.0071
CC(C)=CCC[C@@H](C)[C@H]1CC[C@@]2(C)C3=C(CC[C@]12C)[C@@]1(C)CC[C@H](O)C(C)(C)[C@@H]1CC3,1 ± 0.029,1.01 ± 0.12,0.994 ± 0.0085,0.952 ± 0.023,0.83 ± 0.05
C/C=C(/C(=C/C)c1ccc(O)cc1)c1ccc(O)cc1,0.987 ± 0.018,0.997 ± 0.061,1 ± 0.015,1.07 ± 0.15,1.09 ± 0.071
CCCCC[C@@H](O)[C@H]1C(=O)O[C@H](C)[C@@H](O)/C=C/C=C/C=C/C=C/C=C(\C)[C@@H](O)C[C@H](O)C[C@H](O)C[C@H](O)C[C@H](O)C[C@H](O)C[C@@H]1O,1.02,1.05 ± 0.05,0.989 ± 0.03,1.01 ± 0.022,1.09 ± 0.078
O=C1OC(=O)[C@H]2[C@@H]1[C@@H]1CC[C@H]2O1,0.9975 ± 0.0035,0.867 ± 0.079,0.949 ± 0.0085,1.06 ± 0.13,0.892 ± 0.02
COc1cc(C(=O)N2CCOCC2)cc(OC)c1OC,1.08 ± 0.11,1.03 ± 0.079,1.06 ± 0.028,1.04 ± 0.24,1.08 ± 0.035
COc1ccc2cc1Oc1ccc(cc1)C[C@H]1c3c(cc4c(c3Oc3cc5c(cc3OC)CCN(C)[C@@H]5C2)OCO4)CCN1C,1.02 ± 0.052,0.934 ± 0.052,1.14 ± 0.035,1 ± 0.054,1.05 ± 0.028
c1ccc(CN(CC2=NCCN2)c2ccccc2)cc1,0.9805 ± 0.0092,1.03 ± 0.055,1.08 ± 0.021,1.18 ± 0.05,1.06 ± 0.096
O=c1cc(-c2ccc(O)cc2)oc2ccc(O)cc12,1.11 ± 0.11,1.1 ± 0.099,1.035 ± 0.0071,1.03 ± 0.11,1.125 ± 0.0071
CO[C@H]1/C=C/O[C@@]2(C)Oc3c(C)c(O)c4c(O)c(c5c(nc6cc(C)ccn65)c4c3C2=O)NC(=O)/C(C)=C\C=C\[C@H](C)[C@H](O)[C@@H](C)[C@@H](O)[C@@H](C)[C@H](OC(C)=O)[C@@H]1C,1.05 ± 0.093,1.1 ± 0.035,1.04 ± 0.042,1.05 ± 0.15,1.11 ± 0.071
Clc1ccc(COC(Cn2ccnc2)c2ccc(Cl)cc2Cl)c(Cl)c1 (stereo not given),0.964 ± 0.042,1.01 ± 0.014,0.973 ± 0.0099,1.04 ± 0.11,1.04 ± 0.12
CC(C)CCCCCCCCC1CC(=O)NC(CCC(=O)O)C(=O)NC(CC(C)C)C(=O)NC(CC(C)C)C(=O)NC(C(C)C)C(=O)NC(CC(=O)O)C(=O)NC(CC(C)C)C(=O)NC(CC(C)C)C(=O)O1 (stereo not given) [Surfactin B1],0.959 ± 0.072,0.925 ± 0.018,0.962 ± 0.038,0.92 ± 0.21,1.01 ± 0.015
COc1c(Cl)ccc(Cl)c1C(=O)O,1.01 ± 0.039,1.11 ± 0.16,0.99 ± 0.057,1 ± 0.15,0.874 ± 0.0057
CC(=O)OCC(=O)[C@@]1(O)CC[C@H]2[C@@H]3CCC4=CC(=O)C=C[C@]4(C)[C@H]3[C@@H](O)C[C@@]21C,0.992 ± 0.04,0.864 ± 0.1,0.936 ± 0.0042,1.08 ± 0.11,1.11 ± 0.092
